ELG1 genotoxic = inducers of genotoxicity in HEK293T ELG1-luciferase cells; 330,000 tested, 1.3% active; Potency, µM (doses to about 46 µM), for the others: at the top dose activity change, positive = activation, usual class: activators; HEK293T ELG1-luciferase reporter, luminescence, 16 h; note: % of control where 0% means no effect; nearly all actives have a fitted effect of over 60% in size
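Genotoxic stress is detected as increased luminescence from luciferase-tagged ELG1 in HEK293T cells, measured with ONE-Glo after a 16 hr treatment at 37 °C.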
NPC1 promoter act = activates the NPC1 promoter; Potency, µM (series often up to 9.22 µM), without a hit: top-dose activation, most hits filed as activators; Huh7 NPC1 promoter luciferase reporter, 24 h; 320,000 tested, 2.4% active; AID 485313; note: % of control where 0% means no effect; nearly all actives have a fitted effect of over 60% in size
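Stably transfected Huh7 (NPC1 promoter→luciferase), 1500 cells/well in Opti-MEM + 10% FBS, 2 h settle, then compound 24 h at 37 °C. Luminescence after 10 min with Amplite reagent.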
Rab9 prom act = Rab9 promoter activation | Potency, µM (top dose mostly 9.22 µM), for inactives: at the top dose activation, negative = inhibition, usual class: activators | Huh7 Rab9 promoter-luciferase reporter, luminescence, 24 h | AID 485297 | 320,000 tested, 2.8% active; note: % of control where 0% means no effect; nearly all actives have a fitted effect of over 60% in size
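Quantitative HTS format; Huh7 Rab9-luciferase reporter cells (1500/well) receive compound 2 h post-plating, incubate 24 h at 37 °C, then get luciferase reagent for 10 min before luminescence reading.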
ELG1 repair inh = inhibitors of ELG1-dependent DNA repair in HEK293T cells. Potency, µM (doses to about 46.1 µM), without a hit: at the top dose activity change, negative = inhibition, most hits filed as inhibitors. HEK293T ELG1-luciferase reporter, luminescence, 16 h; DNA damage induced by 5-fluorouridine. 330,000 tested, 2.3% active; note: % is set by controls: 0 for no effect and ±100 for the full control effect; nearly all actives have a fitted effect of over 55% in size
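Overnight (16 hr) co-exposure of 2,000 cells/well to 5-fluorouridine and compound at 37 °C preceded detection. Luciferase was quantified via ONE-Glo luminescence; loss of signal denotes inhibition.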
SMN2 splice enh = increases expression of the SMN2 splice variant | 210,000 tested, 2.8% active | Potency, µM (top dose mostly 46.1 µM), without a hit: top-dose activity change, positive = activation, usual class: activators | HEK293 SMN2-luciferase splicing reporter, luminescence, 30-36 h; note: % of control where 0% means no effect; nearly all actives have a fitted effect of over 55% in size
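qHTS luciferase splicing reporter: luminescence rises when SMN2 exon 7 is included in transfected HEK293 cells. Compound exposure lasted 30-36 h at 37C, with 4.5 mM final sodium butyrate as control, followed by a ONE-Glo read.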
FLuc modulator = counter-screen for miR-21 project: firefly luciferase inhibitors or activators; Potency, µM (series often up to 57.5 µM), for inactives: top-dose activity change, negative = inhibition, hits mostly inhibitors; 360,000 tested, 6.9% active; purified FLuc, Km substrates, luminescence inhibition; P08659;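 note: plate controls were vehicle for no effect and reference inhibitor for full effect; nearly all actives have a fitted effect of over 55% in size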
Target sequence (P08659 whole entry, looked up): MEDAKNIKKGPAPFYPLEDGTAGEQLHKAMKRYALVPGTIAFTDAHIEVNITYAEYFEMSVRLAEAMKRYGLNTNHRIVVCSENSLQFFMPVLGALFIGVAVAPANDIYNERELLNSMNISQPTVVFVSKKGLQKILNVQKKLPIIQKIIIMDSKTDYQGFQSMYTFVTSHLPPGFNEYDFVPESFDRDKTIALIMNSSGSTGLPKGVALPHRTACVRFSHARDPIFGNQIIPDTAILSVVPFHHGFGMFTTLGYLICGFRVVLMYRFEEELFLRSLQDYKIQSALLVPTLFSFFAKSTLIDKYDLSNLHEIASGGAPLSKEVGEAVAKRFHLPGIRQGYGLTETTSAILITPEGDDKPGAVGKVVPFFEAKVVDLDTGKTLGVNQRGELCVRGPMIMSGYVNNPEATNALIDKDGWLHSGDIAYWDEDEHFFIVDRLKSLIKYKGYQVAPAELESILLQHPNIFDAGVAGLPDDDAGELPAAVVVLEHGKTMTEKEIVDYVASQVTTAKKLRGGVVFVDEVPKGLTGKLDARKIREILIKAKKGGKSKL
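Purified P. pyralis luciferase, 10 nM final, with Km-level 10 uM D-luciferin and 10 uM ATP in 50 mM Tris acetate pH 7.5, 10 mM Mg acetate, 0.01% Tween-20, 0.05% BSA; 6-point qHTS titration about 60 µM downward; luminescence read.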
Starred values were filed as active, the others as inactive. An excerpt weighted towards active compounds, which were near 9.2% of everything screened. Calls come from the whole dose curve; as a rule, active = well fitted curve in the direction sought with a large enough effect; inconclusive = small, poorly fitted or top-dose-only effect, or another doubt; inactive = no such curve, though single readings can be large; an effect the other way counts as inactive or inconclusive. Potency is the fitted concentration of half-maximal effect.

CC1CCN(C2=NC(=O)/C(=C/c3cn(-c4ccccc4)nc3-c3cccc(S(=O)(=O)N(C)C)c3)S2)CC1 was read as ELG1 genotoxic 1%, NPC1 promoter act 23%, Rab9 prom act inconclusive, ELG1 repair inh 5.2µM*, SMN2 splice enh -2% and FLuc modulator 2.7µM*.
Screening COc1ccc(CNC(=O)c2cc(Nc3ccc(OC)cc3OC)nc3ccccc23)cc1 returned SMN2 splice enh 4% and FLuc modulator 7.6µM*.
For CCOc1ccc2cc(C(=O)c3ccccc3)c(=O)oc2c1 the results were ELG1 genotoxic inconclusive, NPC1 promoter act 30%, Rab9 prom act inconclusive, ELG1 repair inh inconclusive, SMN2 splice enh inconclusive and FLuc modulator -7%.
For CC(C)[C@H](NS(=O)(=O)c1ccc2c(c1)OCCO2)C(=O)OCC(=O)Nc1cc(Cl)ccc1Cl the results were ELG1 genotoxic -4%, NPC1 promoter act 0%, Rab9 prom act -9%, ELG1 repair inh 18µM*, SMN2 splice enh -8% and FLuc modulator 1%.
Screening CC1=CC(=C(C#N)C#N)C=C(C)N1Cc1ccccc1 returned ELG1 genotoxic 3%, NPC1 promoter act -10%, Rab9 prom act -3%, ELG1 repair inh inconclusive and FLuc modulator -14%.
COc1cc(/C=N/NC(=O)C(=O)/C=C2\NC3(CCCC3)Cc3ccccc32)ccc1O was read as ELG1 genotoxic -6%, NPC1 promoter act 1%, Rab9 prom act -7%, ELG1 repair inh 23µM*, SMN2 splice enh inconclusive and FLuc modulator -19%.
Screening CCC1=C2CC[C@H]3C(=O)N(CC)C(=O)[C@H]3[C@H]2[C@@]2(C)C(=NCCc3c[nH]c4ccccc34)OC(=O)N2C1=O returned SMN2 splice enh -1%.
For Cc1ccc(-n2c(C)c([N+](=O)[O-])c3ccc(O)c(CN(C)C)c32)cc1 the results were ELG1 genotoxic -13%, NPC1 promoter act -1%, Rab9 prom act 1%, ELG1 repair inh inconclusive, SMN2 splice enh 5% and FLuc modulator 2%.
Screening O=C(COc1ccc(Br)cc1Br)NNC(=O)c1cccs1 returned ELG1 genotoxic 24%, NPC1 promoter act 25%, Rab9 prom act inconclusive, ELG1 repair inh inconclusive and FLuc modulator 1.9µM*.
`CCOC(=O)Cc1csc(NC(=S)NC(=O)c2cc(OC)cc(OC)c2)n1` gave ELG1 genotoxic -10%, NPC1 promoter act -2%, Rab9 prom act -7%, ELG1 repair inh inconclusive, SMN2 splice enh -7% and FLuc modulator -12%.
Cn1c(CCc2ccc(N)cc2)nc2ccccc21 was read as ELG1 genotoxic inconclusive, NPC1 promoter act 3.2µM*, Rab9 prom act 1.6µM*, ELG1 repair inh inconclusive, SMN2 splice enh 11µM* and FLuc modulator 12µM*.
O=C(NC1CC1)c1cccc(S(=O)(=O)N2CCOCC2)c1 was read as ELG1 genotoxic 2%, NPC1 promoter act -7%, Rab9 prom act 0%, ELG1 repair inh 15% and FLuc modulator -2%.
Screening COc1cc(/C=C/[N+](=O)[O-])ccc1OCc1cccc(C(=O)O)c1 returned ELG1 genotoxic inconclusive, NPC1 promoter act 1µM*, Rab9 prom act 1.3µM*, ELG1 repair inh inconclusive, SMN2 splice enh 1.3µM* and FLuc modulator 0.21µM*.
`COc1ccc2nc(/C=N/NC(=O)CCCCCNC(=O)OC(C)(C)C)ccc2c1` gave ELG1 genotoxic 4%, NPC1 promoter act 3.2µM*, Rab9 prom act 4µM*, ELG1 repair inh inconclusive and FLuc modulator 11µM*.
`COc1ccc2c(c1)CCc1c(C(=O)Nc3ccccc3C(F)(F)F)noc1-2` gave SMN2 splice enh 20% and FLuc modulator 0%.
For CC(=O)Nc1cccc(NC(=O)c2cccc(OCc3ccccc3)c2)c1 the results were ELG1 genotoxic -3%, NPC1 promoter act 8%, Rab9 prom act 1%, ELG1 repair inh inconclusive and FLuc modulator 27µM*.
O=C(/C=C/c1cccc([N+](=O)[O-])c1)NC(=S)Nc1ccccc1C(=O)O was read as ELG1 genotoxic 0%, NPC1 promoter act 0%, Rab9 prom act -4%, ELG1 repair inh 13%, SMN2 splice enh 8% and FLuc modulator inconclusive.
O=C(Nc1ccon1)c1cc(-c2ccccc2)nc2ccccc12 was read as ELG1 genotoxic -5%, NPC1 promoter act 0%, Rab9 prom act 0%, ELG1 repair inh -24%, SMN2 splice enh -8% and FLuc modulator -12%.
For C=CC(=O)Nc1sc2c(c1C(N)=O)CCCC2 the results were ELG1 genotoxic 4%, NPC1 promoter act -12%, Rab9 prom act -3%, ELG1 repair inh inconclusive and FLuc modulator inconclusive.
For COc1ccc(/C=N/Nc2ccc(C(=O)O)cc2)c(OC)c1OC the results were ELG1 genotoxic 16%, NPC1 promoter act 2.8µM*, Rab9 prom act 3.2µM*, ELG1 repair inh inconclusive and FLuc modulator 15µM*.
Screening Cc1ccc(S(=O)(=O)N(CC(=O)Nc2cccnc2)c2ccccc2C)cc1 returned ELG1 genotoxic -16%, NPC1 promoter act 2%, Rab9 prom act 2%, ELG1 repair inh -1% and FLuc modulator 0%.
Screening CCC(C)(C)NC(=O)CN(C(=O)CCC(=O)Nc1nccs1)c1ccc(C)cc1 returned ELG1 genotoxic -3%, NPC1 promoter act -5%, Rab9 prom act 4%, ELG1 repair inh 0% and FLuc modulator 1%.
Screening Cc1ccc(-c2nc3ccccc3c(=O)o2)cc1 returned ELG1 genotoxic inconclusive, NPC1 promoter act inconclusive, Rab9 prom act 3.2µM*, ELG1 repair inh inconclusive and FLuc modulator 4.3µM*.
Screening CNC(=O)c1cccc(NC(=O)c2cc(-c3ccccc3)nc3c2cnn3C(C)C)c1 returned ELG1 genotoxic -4%, NPC1 promoter act -1%, Rab9 prom act -7%, ELG1 repair inh 7.9µM* and FLuc modulator -12%.
Screening Fc1ccc(-c2nnn3c2nc(NCc2ccccc2)c2ccccc23)cc1 returned ELG1 genotoxic 0%, NPC1 promoter act 5%, Rab9 prom act -4%, ELG1 repair inh 0%, SMN2 splice enh -1% and FLuc modulator 4%.
`O=C(/C=C/c1cccs1)N1CCc2ccccc21` gave ELG1 genotoxic 1.8µM*, NPC1 promoter act 4µM*, Rab9 prom act 4µM*, ELG1 repair inh inconclusive, SMN2 splice enh 2.8µM* and FLuc modulator 0.48µM*.
`COC(=O)c1ccc(Cl)cc1NC(=O)N(C)CCc1c(C)nn(C)c1C` gave FLuc modulator -9%.
CC1CN(C(=O)COC(=O)Cc2c(Cl)cccc2Cl)CC(C)O1 (stereo not given) was read as ELG1 genotoxic 0% and ELG1 repair inh 12%.
For O=C(O)c1ccc2c(c1)C(=O)N(CCC1=CCCCC1)C2=O the results were ELG1 genotoxic -2%, NPC1 promoter act 0%, Rab9 prom act -9%, ELG1 repair inh 6%, SMN2 splice enh 2% and FLuc modulator -8%.
For CC(C)CC(=O)N(c1nnc(-c2cccnc2)s1)C1CCCC1 the results were ELG1 genotoxic -1%, NPC1 promoter act -1%, Rab9 prom act 1%, ELG1 repair inh 7% and FLuc modulator 2%.
For CSc1nnc(-c2ccccc2N=Cc2c(C)[nH]n(-c3ccc4ccccc4c3)c2=O)c(=O)[nH]1 the results were ELG1 genotoxic 19%, NPC1 promoter act 18%, Rab9 prom act 7%, ELG1 repair inh inconclusive, SMN2 splice enh inconclusive and FLuc modulator 9.5µM*.
